Results filed as inconclusive are left out. Where a call stands in place of a potency, no number is given. Activity calls are given as the source filed them. Calls come from the whole dose curve; as a rule, active = well fitted inhibition curve with a large enough effect; inconclusive = small, poorly fitted or top-dose-only effect; inactive = flat fitted curve, though single readings scatter.
system: Zika virus NS2B-NS3 protease; assay: Primary screen GU AMC qHTS for Zika virus inhibitors (AID 1347154); conditions: Zika NS2B-NS3 unlinked protease, AMC fluorogenic substrate; series mostly up to 54.1 µM; note: nearly all actives have a fitted effect of over 70% in size
In short: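 Unlinked Zika NS2B hydrophilic domain/NS3 protease domain noncovalent complex (25 nM final) in 10 mM Tris-HCl pH 8.0, 0.01% Tween 20, with AMC peptide substrate. Fluorescence (ex 340, em 450 nm) change over 15 min, room temperature; percent inhibition fitted to 4-parameter Hill equation.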

Compound	Potency
COc1ccc2cc1Oc1ccc(cc1)C[C@H]1c3cc(c(OC)cc3CCN1C)Oc1c(OC)c(OC)cc3c1[C@H](C2)N(C)CC3	inactive
CN(C)c1ccccc1CN1CCCN(Cc2ccccc2N(C)C)C1c1ccncc1	inactive
CON(C)C(=O)N1N=C(c2cc(F)ccc2F)S[C@]1(CCCN)c1ccccc1	inactive
CC=C1C2C=C(C)CC1(N)c1ccc(=O)[nH]c1C2 (configuration not stated)	inactive
OC[C@H]1O[C@@H](Oc2ccc(O)cc2)[C@H](O)[C@@H](O)[C@H]1O	inactive
CO[C@H]1O[C@@H]2O[C@@]3(C)CC[C@@H]4[C@@H](C)CC[C@@H]([C@H]1C)[C@@]24OO3	inactive
CN[C@@H]1[C@@H](O)[C@@H](O[C@@H]2[C@@H](O)[C@H](O[C@H]3O[C@H](CN)[C@@H](O)[C@H](O)[C@@H]3O)[C@@H](N)C[C@@H]2NC(=O)[C@@H](O)CN)OC[C@]1(C)O	inactive
Cc1[nH]c(C=C2C(=O)Nc3ccc(S(=O)(=O)N(C)c4cccc(Cl)c4)cc32)c(C)c1C(=O)N1CCN(C)CC1	inactive
OCCn1cc(-c2ccc3c(c2)CCC3=NO)c(-c2ccncc2)n1	inactive
O=C(O)C1=CO[C@@H](O[C@@H]2O[C@H](CO)[C@H](O)[C@H](O)[C@H]2O)[C@@H]2C(CO)=CC[C@H]12	inactive
Cc1ccc(NC(=O)c2ccc(CN3CCN(C)CC3)cc2)cc1Nc1nc(-c2cccnc2)cs1	inactive
C[C@@H]1[C@H](C)CC[C@]2(C(=O)O)CC[C@]3(C)C(=CC[C@@H]4[C@@]5(C)CC[C@H](O)C(C)(C)[C@H]5CC[C@]43C)[C@@H]12	inactive
